These results are taken from PubChem BioAssay AID1347417 (National Center for Advancing Translational Sciences (NCATS), 2020).

SMILES strings stand for the structures. The campaign covered roughly 120,000 compounds. About 5,300 (4.4%) were called active. Where a call stands in place of a potency, no number is given. Roughly 22% stayed inconclusive and do not appear here. For the sample, actives were picked, then their nearest neighbours and some compounds at random. Values without a mark were called inactive. Calls come from the whole dose curve; as a rule, active = well fitted inhibition curve with a large enough effect; inconclusive = small, poorly fitted or top-dose-only effect; inactive = no such curve, though single readings can be large or run the other way.
Potency is the fitted concentration of half-maximal effect.

This test in a line: qHTS Primary assay for Inhibitors of Plasmodium falciparum Dd2 growth in vitro. Note: nearly all actives have a fitted effect of over 65% in size. To be noted: P. falciparum Dd2 growth, SYBR Green, 72 h; series mostly up to 28.9 µM. From the text:
Malaria, a parasitic disease spread to humans through the bite of a Plasmodium infected Anopheles mosquito, continues to be a global health burden affecting millions of people, with an estimated 228 million cases and 405,000 deaths in 2018. Concerns about safety and limitations of current antimalarial treatments strongly emphasize the need to develop new therapeutic options. The scarce number of chemotypes and validated drug targets with efficacy against the liver stage, have hindered development of new antimalarials. To address this, a chemoprophylactic drug discovery effort was conducted through a combined phenotypic high-throughput asexual blood stage and liver stage screen, providing a robust foundation to identify liver-stage active lead chemotypes. Compounds were initially screened against Plasmodium falciparum Dd2 strain parasites using a in vitro SYBRGreen-1 based 72 hr proliferation assay to identify novel chemotypes to advance to liver stage assays. NIH/NCATS Early Translation Branch Assay Submitter (PI): Anton Simeonov Ph.D.
Malaria-vivax Assay Protocol: PROTOCOL TABLE (as described by Inglese et al., 2007) SEQUENCE No. (e.g., 1, 2, 3, etc.); […] (e.g., Cells, Incubation, Reagent, etc.); VALUE; DESCRIPTION SEQUENCE, Parameter, Description 1; Reagent; 3 uL complete malaria growth medium, 1536 TC treated Black clear bottom plate 2; Controls; 23 nL positive control artesunate (300 nM final) to column 1; Neutral control DMSO to columns 2-4 3; Compound; 23 nL of compounds in dose response concentration (29 uM to 0.5 nM final) 4; Reagent; 5 uL malaria infected red blood cells (2.5% hematocrit final, 0.3% parasitemia 5; Time; 72 hours at 37C (5% O2, 5% CO2, 90% N2; 95% Rh) 6; Reagent; 2 uL lysis buffer/SYBRGreen-1, 25 sec shake immediately following dispense 7; Time; ~16 hours at 37C (5% O2, 5% CO2, 90% N2; 95% Rh) 8; Detector; EnVision (PerkinElmer) bottom read at 485/14nm excitation and 535/25 nm emission NOTES (numbers refer to sequence above): 1; Complete Malaria Growth Media: 1X RPMI-1640 w/L-glutamine, 5.5g/L Albumax II, 367 uM Hypoxanthine, 25 mM HEPES, 0.25% Sodium Bicarbonate, 35 uM Gentamicin sulfate 2; Controls were added using the Kalypsis Pintool (Wako USA) equipped with 1536 pinhead 3; Compounds were added in a 7-point, titration with a high final concentration of 29 uM by Pintool from seven inter-plate titrations of library plates and two DMSO control plates at the beginning and end (see Yasgar et al., 2008). 4; Red blood cells infected with Plasmodium falciparum Dd2 parasites were used. 6; Lysis buffer: 20 mM Tris-HCl, 10 mM EDTA, 0.16% Saponin, 1.6% Triton-X, 10X SYBR Green. REFERENCE: Inglese J, Shamu CE, Guy RK. 2007. Reporting data from high-throughput screening of small-molecule libraries. Nat Chem Biol. doi:10.1038/nchembio0807-438 Yasgar A, Shinn P, Jadhav A, Auld D, Michael S, Zheng W, Austin CP, Inglese J, Simeonov A. 2008. Compound Management for Quantitative High-Throughput Screening. J Lab Autom 13:79-89. doi:10.1016/j.jala.2007.12.004
Regarding `CCC(C)NC(=O)CN1CN(c2ccccc2)C2(CCN(C(=O)c3ccccc3OC)CC2)C1=O` (stereo unspecified), the Potency result was “inactive”. With `CN[C@@H](CC(C)C)C(=O)N[C@@H]1C=C(C(=O)N[C@@H](Cc2ccc(O)cc2)C(N)=O)C[C@@H](O)[C@@H]1O`, the Potency result was “inactive”. Turning to `Cc1ccc2[nH]nc(C(=O)N3C[C@@H](C(=O)O)[C@H](c4ccc(F)cc4)C3)c2c1`, the Potency result is “inactive”. Turning to `CC(C)(C)C(=O)Cn1ccn2nc3c(c2c1=O)CCCC3`, the Potency result was “inactive”. On to `CC1=C[C@@H](CNC(=O)COc2ccccc2)[C@H](C(C)C)C[C@H]1CC(=O)NCc1ccccn1`, for which the Potency result is “inactive”. Same read-out and setting: the same measure for `O=C(Cc1ccc(F)cc1)N1CCCC(c2nn(-c3ccc(Cl)cc3)c(=O)[nH]2)C1` (stereo unspecified): “inactive”; for `COCc1nnc(NC(=O)C2c3ccccc3C(=O)N(C3CCCC3)C23CCCC3)s1` (stereo unspecified): 7.94 µM (active). For `CCCNC(=O)C(NC(=O)c1ccc(OC)cc1)C1CCN(C(=O)c2ccc3c(c2)OCO3)CC1` (stereo unspecified), the Potency result is “inactive”.

As for `Cn1ccnc1CNC(=O)C[C@@H]1C[C@H]2O[C@H](CNC(=O)NCc3ccccc3)[C@@H](O)[C@H]2O1`, the Potency entry was “inactive”. In the case of `COc1ccc2c(c1)c(=O)c(C(=O)c1ccccc1)cn2CC(=O)Nc1ccc2c(c1)OCCO2`, the Potency entry is “inactive”. Same read-out and setting: under `Cc1nn2c(c1-c1ccccc1-c1ccccc1)N(C(=O)CN1CCOCC1)CCC2` stands “inactive”; under `Cc1ccc(-c2cn3c(n2)sc2cc(C(=O)NCc4cccs4)ccc23)c(C)c1`, 11.2 µM (active). Take `Cc1cccc(NC(c2cccc(F)c2)c2ccc3ccc(C)nc3c2O)n1` (stereo unspecified): the Potency was 6.31 µM (active). Turning to `CCCOc1ccc(C2c3c(-c4ccccc4O)n[nH]c3C(=O)N2Cc2cccnc2)cc1` (stereo unspecified), the Potency result was “inactive”. Take `COc1ccc(-c2nc(C(C)C)nc3c2CCN(C(=O)Cc2ccccn2)CC3)cc1`: the Potency result was “inactive”. Take `CCn1c(C2CCCN(C(=O)NCC(C)C)C2)nn(C)c1=O` (stereo unspecified): the Potency entry was “inactive”. On to `COc1cccc([S+](=O)([O-])N2CCCC3(CC(c4cccc(C(F)(F)F)c4)=NO3)C2)c1` (stereo unspecified), for which the Potency result is “inactive”.

`O=C1NCCCCCCN(Cc2ccncc2)[C@@H]2CN(C(=O)Nc3ccc4c(c3)OCCO4)CC[C@@H]12`: the Potency result is “inactive”. On the same count and under the same terms, the same measure for `CC(=O)N1CCC(NC[C@@H]2C=C(C)[C@H](Cc3nc4ccccc4n3C)C[C@H]2C(C)C)CC1`: 4.47 µM (active); for `COc1ccccc1CN1CCC(CNC(=O)c2cnn(-c3ccccc3Cl)c2C2CCN(C(=O)OC(C)(C)C)CC2)CC1`: 2.51 µM (active). Consider `CCc1ccc(CNCc2c(C(=O)O)n(Cc3ccc(F)cc3Cl)c3cc(OC)ccc23)cc1`, for which the Potency result is “inactive”.

Take `Cc1ccc(-c2nnc(C3CN(C(=O)c4cc(C)cc(C)c4)CC34CCOCC4)o2)cc1` (stereo unspecified): the Potency entry is “inactive”.

For the molecule `CN(C)c1ccc(C(CNS(=O)(=O)c2cc(F)ccc2F)N2CCOCC2)cc1` (stereo unspecified), the Potency result is “inactive”. `CC1=C[C@@H](CNC(=O)CC2(CC(=O)O)CCCC2)[C@H](C(C)C)C[C@H]1Cc1nc2c(C)cccc2[nH]1`: the Potency result was “inactive”. With `Oc1ccc(-c2nc(C3CC3)nc3c2CCN(Cc2cccc(F)c2)CC3)cc1`, the Potency entry was “inactive”.

As for `CCOc1cc(C(=O)N2CCC[C@H]2c2nc(-c3ccc(F)cc3)no2)cc(OCC)c1OCC`, the Potency entry is “inactive”. For the molecule `OC1CC([C@@H](Cc2ccccn2)NC2CCC3(CCNCC3)CC2)C1` (stereo partly specified), the Potency result was “inactive”. Consider `CCN(CCCNC(=O)Cn1ncc2c([nH]c3ccccc32)c1=O)c1cccc(C)c1`, for which the Potency entry is “inactive”. For `O=C1Nc2ccccc2CC12CCCN2Cc1ccccc1` (stereo unspecified), the Potency was 10 µM (active).

As to `Cc1ccc(C2(O)CCN(C(=O)c3ccccc3-c3nn[nH]n3)CC2)nc1`, the Potency entry is “inactive”. `Cc1ccc(NC(=O)N2CCc3[nH]c4ccc(F)cc4c3C2)cc1`: the Potency result is “inactive”. Regarding `Cc1ccccc1Nc1nn2c(=O)c3ccc(C(=O)NCCc4ccc(Cl)cc4)cc3nc2s1`, the Potency is 3.16 µM (active). For the molecule `NCc1ccc(-c2cncnc2)cc1`, the activity, negative = inhibition is 0.276% [at 44.1 µM]. As for `N#Cc1ccc(C(=O)N[C@@H](Cc2ccccc2)C(=O)N2CCCOCCNC(=O)CC2)cc1`, the Potency entry is “inactive”.

Regarding `C=CCNC(=O)c1cn2c(n1)CN([S+](C)(=O)[O-])CC2`, the Potency result was “inactive”. For `O=C(NCc1ccc(F)cc1)N1CCC(n2cnnc2C2CC2)C1` (stereo unspecified), the Potency entry is “inactive”. `Cc1nn2c(c1-c1ccnn1C(C)C)N(CC1CCOCC1)CCC2`: the Potency result is “inactive”. On the same count and under the same terms, the same measure for `COc1ccc(-c2nc3c(c(SCC(=O)Nc4ccc(C(=O)O)cc4)n2)Cc2ccccc2O3)cc1`: “inactive”; for `O=C(Cc1ccsc1)N1CCC(Oc2ccccc2)C1` (stereo unspecified): “inactive”. Still for that read-out and setting: under `Cn1cc(-c2ccccc2)cc1C(=O)NCc1ccc(N2CCOCC2)cc1` stands “inactive”; under `Cc1oc2ncnc(N3CCCCC3)c2c1C(=O)N1CCN(c2cccc(Cl)c2)CC1`, “inactive”; under `Cc1ccc(C)c(Oc2c(C(F)(F)F)oc3c(CN4CCN(C)CC4)c(O)ccc3c2=O)c1`, 0.501 µM (active).

For the molecule `Cc1ccc(-c2noc([C@@H]3CCCN3C(=O)c3cc(Cl)ccc3F)n2)cc1`, the Potency result is “inactive”.

As for `CCOc1ccc(C(=O)c2cn(Cc3ccccc3OC)c3ccc(F)cc3c2=O)cc1`, the Potency is 10 µM (active). Turning to `Cn1cc(CC(=O)N2CCCc3ncc(C(=O)NCc4ccc(F)cc4)cc32)c2ccccc21`, the Potency entry is “inactive”. For `CCNc1cc(N2CCC(CCC(=O)N3CCc4ccccc4C3)CC2)ncn1`, the Potency entry is “inactive”.
